{"source": "paper PMC7862700", "about": "“An all-to-all approach to the identification of sequence-specific readers for epigenetic DNA modifications on cytosine”", "test_in_all_cases": "DAPPL (digital affinity profiling via proximity ligation, sequencing); 10 mM Tris-HCl pH 7.5, 50 mM NaCl, 1 mM DTT, 4% glycerol, room temperature, 30 min; GST-TFs on glutathione beads, 16-mer random dsDNA library, 0.1% formaldehyde crosslink after washing; high values mean tight binding", "key": {"FLI1": {"molecular_target": "T1, FLI1 (Homo sapiens, UniProt Q01543 1-452)", "T1 sequence": "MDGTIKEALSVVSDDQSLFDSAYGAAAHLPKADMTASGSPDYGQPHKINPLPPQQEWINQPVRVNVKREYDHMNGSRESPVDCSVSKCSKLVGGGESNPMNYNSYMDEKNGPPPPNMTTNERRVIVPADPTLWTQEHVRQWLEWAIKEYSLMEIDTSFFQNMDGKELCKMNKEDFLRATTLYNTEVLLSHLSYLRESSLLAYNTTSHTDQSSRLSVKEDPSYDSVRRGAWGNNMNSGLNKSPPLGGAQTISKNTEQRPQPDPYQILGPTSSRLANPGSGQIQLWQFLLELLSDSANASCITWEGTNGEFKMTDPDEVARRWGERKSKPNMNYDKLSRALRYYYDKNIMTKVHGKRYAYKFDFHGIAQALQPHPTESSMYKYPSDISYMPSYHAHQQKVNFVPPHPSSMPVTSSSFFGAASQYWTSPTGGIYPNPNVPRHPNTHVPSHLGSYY", "details": "protein: recombinant; tags: N-terminal GST; dsDNA, one strand shown", "summary_of_the_method": "(§1)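 Binding signal is each hexamer's read frequency for a factor divided by its frequency in the tag-only sample. The factors were GST-fused human transcription factors from yeast, captured on glutathione beads, DNA-barcoded and pooled with that sample. Pools were incubated with 200 nmole of a random double-stranded 16-mer DNA library in Tris/NaCl/DTT/glycerol buffer at room temperature for 30 min, then washed, crosslinked with 0.1% formaldehyde, proximity-ligated with BsaI/T4 ligase (1 h, 37 °C), PCR-amplified and sequenced on an Illumina NextSeq500.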"}, "ELF1": {"molecular_target": "ELF1 (Homo sapiens, UniProt P32519 1-619)", "sequence (P32519 whole entry)": "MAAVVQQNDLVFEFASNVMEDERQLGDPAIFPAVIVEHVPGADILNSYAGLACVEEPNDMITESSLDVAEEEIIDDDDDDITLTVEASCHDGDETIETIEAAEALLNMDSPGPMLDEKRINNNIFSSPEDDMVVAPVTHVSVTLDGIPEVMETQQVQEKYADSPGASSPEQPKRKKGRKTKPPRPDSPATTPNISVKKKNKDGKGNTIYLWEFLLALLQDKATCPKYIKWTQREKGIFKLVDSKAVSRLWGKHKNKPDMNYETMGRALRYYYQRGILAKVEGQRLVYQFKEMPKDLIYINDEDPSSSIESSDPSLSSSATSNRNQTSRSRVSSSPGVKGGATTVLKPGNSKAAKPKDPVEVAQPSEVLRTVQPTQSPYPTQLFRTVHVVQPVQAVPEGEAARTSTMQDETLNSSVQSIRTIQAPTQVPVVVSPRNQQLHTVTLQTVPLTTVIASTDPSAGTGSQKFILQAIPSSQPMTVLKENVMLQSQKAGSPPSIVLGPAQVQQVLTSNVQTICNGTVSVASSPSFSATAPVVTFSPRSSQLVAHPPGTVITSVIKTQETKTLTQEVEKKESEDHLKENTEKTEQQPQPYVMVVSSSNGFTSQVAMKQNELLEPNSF", "details": "protein: recombinant; tags: N-terminal GST; dsDNA, one strand shown", "summary_of_the_method": "as §1"}, "SPIB": {"molecular_target": "SPIB (Homo sapiens, UniProt Q01892 1-262)", "sequence (Q01892 whole entry)": "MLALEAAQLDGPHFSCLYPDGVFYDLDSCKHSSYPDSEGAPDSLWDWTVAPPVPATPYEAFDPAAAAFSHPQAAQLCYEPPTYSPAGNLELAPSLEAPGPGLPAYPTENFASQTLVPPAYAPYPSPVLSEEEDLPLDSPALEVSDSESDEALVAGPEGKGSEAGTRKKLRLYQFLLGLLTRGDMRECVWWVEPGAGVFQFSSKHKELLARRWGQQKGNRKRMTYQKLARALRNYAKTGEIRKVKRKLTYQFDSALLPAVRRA", "details": "protein: recombinant; tags: N-terminal GST; dsDNA, one strand shown", "summary_of_the_method": "as §1"}, "FEV": {"molecular_target": "T2, FEV (Homo sapiens, UniProt Q99581 1-238)", "T2 sequence": "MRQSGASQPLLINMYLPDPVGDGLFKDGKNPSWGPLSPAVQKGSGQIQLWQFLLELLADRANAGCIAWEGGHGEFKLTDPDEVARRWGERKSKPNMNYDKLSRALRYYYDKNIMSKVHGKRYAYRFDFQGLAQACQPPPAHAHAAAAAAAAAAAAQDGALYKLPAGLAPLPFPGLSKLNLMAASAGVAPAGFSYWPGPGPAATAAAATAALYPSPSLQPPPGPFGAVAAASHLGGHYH", "details": "protein: recombinant; tags: N-terminal GST; dsDNA, one strand shown", "summary_of_the_method": "as §1"}, "HSF1": {"molecular_target": "HSF1 (Homo sapiens, UniProt Q00613 1-529)", "sequence (Q00613 whole entry)": "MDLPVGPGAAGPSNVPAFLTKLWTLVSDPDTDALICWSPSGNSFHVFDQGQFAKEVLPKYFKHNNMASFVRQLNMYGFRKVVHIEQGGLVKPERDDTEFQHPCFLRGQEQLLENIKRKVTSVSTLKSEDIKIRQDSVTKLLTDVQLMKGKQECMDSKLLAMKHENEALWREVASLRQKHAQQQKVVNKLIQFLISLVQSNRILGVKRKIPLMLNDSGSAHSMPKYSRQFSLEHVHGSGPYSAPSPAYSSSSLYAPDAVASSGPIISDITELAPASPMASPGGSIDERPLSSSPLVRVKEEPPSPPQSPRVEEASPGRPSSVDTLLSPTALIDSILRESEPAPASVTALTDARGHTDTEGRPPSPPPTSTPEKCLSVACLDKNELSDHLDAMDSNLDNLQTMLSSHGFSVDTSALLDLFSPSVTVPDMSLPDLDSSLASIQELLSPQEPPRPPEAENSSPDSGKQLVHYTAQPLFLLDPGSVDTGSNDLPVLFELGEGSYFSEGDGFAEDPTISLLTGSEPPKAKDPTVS", "details": "protein: recombinant; tags: N-terminal GST; chain copies: 3; dsDNA, one strand shown", "summary_of_the_method": "as §1"}, "ELK4": {"molecular_target": "T3, ELK4 (Homo sapiens, UniProt P28324-2 1-405)", "T3 sequence": "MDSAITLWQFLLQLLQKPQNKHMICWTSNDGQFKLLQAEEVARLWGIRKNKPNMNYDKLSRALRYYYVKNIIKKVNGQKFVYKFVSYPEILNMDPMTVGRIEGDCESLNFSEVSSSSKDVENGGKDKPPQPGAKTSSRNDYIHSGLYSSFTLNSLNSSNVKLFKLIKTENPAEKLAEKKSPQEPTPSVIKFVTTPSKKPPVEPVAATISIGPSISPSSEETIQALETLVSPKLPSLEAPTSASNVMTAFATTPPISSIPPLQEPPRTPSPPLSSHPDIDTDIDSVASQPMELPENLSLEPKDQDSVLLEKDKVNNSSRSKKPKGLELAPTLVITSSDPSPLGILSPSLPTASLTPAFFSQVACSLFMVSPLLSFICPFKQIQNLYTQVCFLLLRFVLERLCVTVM", "details": "protein: recombinant; tags: N-terminal GST; dsDNA, one strand shown", "summary_of_the_method": "as §1"}, "ELF3": {"molecular_target": "T4, ELF3 (Homo sapiens, UniProt P78545 1-371)", "T4 sequence": "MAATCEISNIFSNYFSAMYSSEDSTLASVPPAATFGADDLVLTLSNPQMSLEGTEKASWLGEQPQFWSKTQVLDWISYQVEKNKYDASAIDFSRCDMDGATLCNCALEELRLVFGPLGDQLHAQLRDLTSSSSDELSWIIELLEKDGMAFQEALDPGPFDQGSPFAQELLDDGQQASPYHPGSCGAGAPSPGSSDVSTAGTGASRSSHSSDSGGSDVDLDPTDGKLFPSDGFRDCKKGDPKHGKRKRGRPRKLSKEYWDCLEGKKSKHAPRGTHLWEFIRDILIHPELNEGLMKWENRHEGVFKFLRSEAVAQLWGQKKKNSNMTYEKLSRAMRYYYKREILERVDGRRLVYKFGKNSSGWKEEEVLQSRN", "details": "protein: recombinant; tags: N-terminal GST; dsDNA, one strand shown", "summary_of_the_method": "as §1"}, "CRX": {"molecular_target": "CRX (Homo sapiens, UniProt O43186 1-299)", "sequence (O43186 whole entry)": "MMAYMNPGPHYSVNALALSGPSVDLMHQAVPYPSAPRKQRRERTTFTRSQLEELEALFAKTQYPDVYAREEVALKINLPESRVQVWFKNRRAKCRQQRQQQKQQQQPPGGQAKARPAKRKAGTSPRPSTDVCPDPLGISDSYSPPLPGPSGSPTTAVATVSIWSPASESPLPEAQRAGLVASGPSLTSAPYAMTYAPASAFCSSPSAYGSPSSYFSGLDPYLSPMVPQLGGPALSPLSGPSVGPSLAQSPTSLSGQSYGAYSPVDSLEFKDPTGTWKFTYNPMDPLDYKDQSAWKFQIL", "details": "protein: recombinant; tags: N-terminal GST; dsDNA, one strand shown", "summary_of_the_method": "as §1"}, "SPDEF": {"molecular_target": "T5, SPDEF (Homo sapiens, UniProt O95238 1-335)", "T5 sequence": "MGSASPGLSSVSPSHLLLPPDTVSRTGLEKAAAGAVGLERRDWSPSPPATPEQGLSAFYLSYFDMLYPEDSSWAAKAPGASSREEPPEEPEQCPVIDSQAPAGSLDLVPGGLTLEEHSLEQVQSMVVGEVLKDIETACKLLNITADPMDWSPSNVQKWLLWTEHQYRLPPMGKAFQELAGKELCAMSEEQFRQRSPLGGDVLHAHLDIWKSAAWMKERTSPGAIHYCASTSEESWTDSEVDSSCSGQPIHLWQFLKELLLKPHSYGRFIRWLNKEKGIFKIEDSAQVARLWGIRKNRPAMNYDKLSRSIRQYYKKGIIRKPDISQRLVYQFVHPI", "details": "protein: recombinant; tags: N-terminal GST; dsDNA, one strand shown", "summary_of_the_method": "as §1"}, "ETV7": {"molecular_target": "T6, ETV7 (Homo sapiens, UniProt Q9Y603 1-341)", "T6 sequence": "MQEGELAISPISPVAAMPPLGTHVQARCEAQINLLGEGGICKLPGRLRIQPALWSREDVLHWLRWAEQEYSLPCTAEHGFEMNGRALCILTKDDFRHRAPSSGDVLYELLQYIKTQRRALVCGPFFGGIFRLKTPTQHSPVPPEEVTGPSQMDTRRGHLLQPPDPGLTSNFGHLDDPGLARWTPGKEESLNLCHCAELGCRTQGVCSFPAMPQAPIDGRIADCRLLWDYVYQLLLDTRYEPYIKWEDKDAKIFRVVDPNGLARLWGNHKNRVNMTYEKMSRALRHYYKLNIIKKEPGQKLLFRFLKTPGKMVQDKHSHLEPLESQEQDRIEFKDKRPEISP", "details": "protein: recombinant; tags: N-terminal GST; dsDNA, one strand shown", "summary_of_the_method": "as §1"}}}
{"sequence": "TTGGAT", "values": [{"measurement": "binding signal", "setting": "FLI1", "value": "1.02 fold enrichment (6-mer frequency, TF over GST control)"}, {"measurement": "binding signal", "setting": "ELF1", "value": "1.01 fold enrichment (6-mer frequency, TF over GST control)"}, {"measurement": "binding signal", "setting": "SPIB", "value": "1.07 fold enrichment (6-mer frequency, TF over GST control)"}, {"measurement": "binding signal", "setting": "FEV", "value": "1 fold enrichment (6-mer frequency, TF over GST control)"}, {"measurement": "binding signal", "setting": "HSF1", "value": "1.21 fold enrichment (6-mer frequency, TF over GST control)"}, {"measurement": "binding signal", "setting": "ELK4", "value": "1.04 fold enrichment (6-mer frequency, TF over GST control)"}, {"measurement": "binding signal", "setting": "ELF3", "value": "1.04 fold enrichment (6-mer frequency, TF over GST control)"}, {"measurement": "binding signal", "setting": "CRX", "value": "1.39 fold enrichment (6-mer frequency, TF over GST control)"}, {"measurement": "binding signal", "setting": "SPDEF", "value": "1.13 fold enrichment (6-mer frequency, TF over GST control)"}, {"measurement": "binding signal", "setting": "ETV7", "value": "1.01 fold enrichment (6-mer frequency, TF over GST control)"}]}
